# Measured values reported in PubChem BioAssay (NCATS).
# Results filed as inconclusive are left out. A call without a number means that no potency is given here. A number with no mark means an inactive call. Calls of active or inactive are those of the source. The call rests on the fitted dose curve; in most records, active means well fitted curve in the direction sought with a large enough effect; inconclusive means small, poorly fitted or top-dose-only effect, or another doubt; inactive means no such curve, though single readings can be large; an effect the other way counts as inactive or inconclusive. Peptide text beside a SMILES is read from it. * marks the point of attachment. Hexanoyl = CCCCCC(=O)*
# Molecular target: Aldehyde dehydrogenase, mitochondrial (Homo sapiens) (UniProt P05091)
# Assay: qHTS for Inhibitors of the Aldehyde Dehydrogenase Family (ALDH2) Primary screen (AID 2061308); further: nearly all actives have a fitted effect of over 55% in size
# Settings: ALDH2 enzyme inhibition qHTS, 1536-well; series mostly up to 56 µM
SMILES,Potency,"activity change, negative = inhibition"
CC(=O)NC(Cc1ccccc1)C(=O)O (stereo not given),inactive,–
Cc1ccccc1C(=O)N1CC/C(=N\OS(=O)(=O)O)c2ccc(Cl)cc21,inactive,–
C[C@H]1[C@H](C)CC[C@]2(C(=O)O)CC[C@]3(C(=O)O)C(=CCC4[C@@]5(C)CC[C@H](O[C@@H]6O[C@@H](C)[C@H](O)[C@@H](O)[C@H]6O)C(C)(C)C5CC[C@]43C)[C@H]12 (stereo not given in full),inactive,–
CC12CC34CC(O)C5C(CO)(CO)CC(=O)CC5(C)C3CC1C2C4 (stereo not given),inactive,–
CC(C)(C)NCc1cc(Nc2ccnc3cc(Cl)ccc23)c2c(c1O)CCCC2,–,-0.555% [at 0.464 µM]

# Molecular target: Retinaldehyde dehydrogenase 3 (Homo sapiens) (UniProt P47895)
# Assay: qHTS for Inhibitors of the Aldehyde Dehydrogenase Family (ALDH1A3) Primary screen (AID 2061315)
# Settings: ALDH inhibition qHTS; series mostly up to 56 µM
SMILES,"activity change, negative = inhibition",Potency
C[C@@H]1O[C@@H](O[C@H]2[C@H](O[C@H]3CC[C@@]4(C)C(CC[C@]5(C)C4CC=C4C6CC(C)(C)CC[C@]6(C(=O)O[C@@H]6O[C@H](CO[C@@H]7O[C@H](CO)[C@@H](O[C@@H]8O[C@@H](C)[C@H](O)[C@@H](O)[C@H]8O)[C@H](O)[C@H]7O)[C@@H](O)[C@H](O)[C@H]6O)CC[C@]45C)[C@]3(C)CO)OC[C@H](O)[C@@H]2O)[C@H](O)[C@H](O)[C@H]1O (stereo not given in full),17.4% [at 11.2 µM],–
C[C@@H]1CCC2C(C)(C)[C@H](O)CC[C@]2(C)[C@@]12Cc1c(O)cc3c(c1O2)CNC3=O (stereo not given in full),–,inactive
Cc1ccc(S(=O)(=O)NCc2ccc(C(=O)NCCN(Cc3ccccc3)C(C)C)cc2)cc1,–,inactive
C=C(C)C1CC(O)C(C)C12CC(O)C1(C)OC1C2O (stereo not given),–,inactive
C/C=C/C=C/C=C/C(=O)N(C)C(C(=O)NC(C)C(=O)N1CCCC1C(N)=O)C(C)C (stereo not given),–,inactive
COc1cc(COC2OC(CO)C(O)C(O)C2O)cc(OC)c1O (stereo not given),–,inactive
Nc1ncnc2c1c(-c1ccc(Cl)cc1)nn2-c1cccc(-c2cnnn2Cc2cccc(-c3ccccc3)c2)c1,–,inactive
C[C@@H](c1ccccc1)N(C(N)=NC#N)c1cccc2ncccc12,–,inactive
COc1ccccc1-c1cc(Nc2cccc(CS(N)(=O)=O)c2)ncn1,–,inactive
C=CC1(C)CC(OC(=O)C(=C)C(O)COC(C)=O)C(C(=C)C(=O)OC)C(O)C1C(=C)CO (stereo not given),–,inactive
C[C@@]1(O)[C@H](O)[C@@H](CO)O[C@H]1n1ccc(N)nc1=O,–,inactive
C=C1C(=O)O[C@@H]2[C@H]1CCC(C)=C1CCC(=O)O[C@]12C,–,inactive
COc1cc(/C=C/C(=O)OC2CC3CCC2(C)C3(C)C)ccc1O (stereo not given),–,inactive
COc1cc(C(C)=O)ccc1O[C@@H]1O[C@H](CO)[C@@H](O)[C@H](O)[C@H]1O,–,inactive
CC1(C)CC2C(C1)C(C)(O)C13CC1(COC3=O)C2O (stereo not given),–,inactive
CCC(C)/C=C(C)/C=C/C1=CC2=C(Cl)C(=O)C(C)(O)C(=O)C2(O)C(OC)O1 (stereo not given),–,inactive
C/C=C(\C)C(=O)O[C@H]1C=CC(=O)O[C@H]1/C=C/[C@@H](O)[C@H](C)O,–,inactive
N#Cc1cccc(C(=O)Nc2cc(-c3ccccc3)nn2-c2ccccc2)c1,–,inactive
CC1(C)CCC[C@@]2(C)C1[C@H](OC(=O)/C=C/C=C/C(=O)O)C=C1COC(=O)[C@@]12O (stereo not given in full),–,inactive
C=C(C)[C@@H]1CC[C@]2(C(=O)O)CC[C@]3(C)C(CCC4[C@@]5(C)C[C@@H](O)[C@H](O)C(C)(C)C5CC[C@]43C)C12 (stereo not given in full),–,inactive

SMILES,"activity change, negative = inhibition",Potency
CC(C)c1c(O)ccc2c1CC[C@H]1C(C)(C)CCC[C@]21C,–,inactive
OCC(CO)(CO)NCC(O)Cn1c2ccc(Cl)cc2c2cc(Cl)ccc21 (stereo not given),–,inactive
CCCCCC(=O)N1CCC[C@H]1C(=O)N[C@@H](Cc1ccc(O)cc1)C(=O)OC (Hexanoyl-Pro-Tyr-OMe),–,inactive
CC(C)OC(=O)N1CCC(Oc2ncnc3c2cnn3-c2ccc(S(C)(=O)=O)cc2F)CC1,–,inactive
CC1CCC2(C(=O)O)CCC3(C)C(=CCC4C5(C)CCC(OC(=O)/C=C/c6ccccc6)C(C)(C)C5CCC43C)C2C1C (stereo not given),–,inactive
CN1CCN(S(=O)(=O)c2ccc(-c3cnc(N)c(C(=O)Nc4cccnc4)n3)cc2)CC1,–,inactive
Cc1ccccc1C(=O)Nc1ccc(C(=O)N2CCC[C@@H](O)c3cc(Cl)ccc32)c(C)c1,–,inactive
Cc1ccccc1CN1C2=NCCN2C(=O)C2=C1CCN(Cc1ccccc1)C2,–,inactive
C[C@@H](Nc1cc(NS(=O)(=O)N2CCC2)nc(SCc2cccc(F)c2F)n1)[C@@H](O)CO,–,inactive
C[C@@H]1C(=O)O[C@H]2CC34[C@H]5C[C@@H](C(C)(C)C)C36[C@@H](OC(=O)[C@@H]6O)O[C@@]4(C(=O)O5)[C@]21O (stereo not given in full),–,inactive
CCCOc1ccc(-c2nc(OC)c3ccccc3n2)cc1,–,inactive
C[C@H](/C=C/[C@@]1(O)[C@H](C)CC(=O)CC1(C)C)O[C@@H]1O[C@H](CO[C@@H]2OC[C@@H](O)[C@H](O)[C@H]2O)[C@@H](O)[C@H](O)[C@H]1O,–,inactive
O=c1ccn(C2OC(CO)C(O)C2O)c(=O)[nH]1 (stereo not given),–,inactive
CC1(c2nc3c(C(N)=O)cccc3[nH]2)CCCN1 (stereo not given),–,inactive
Cc1cn2cc(CC(=O)N3CCC4(CC3)CN(Cc3ccc(-n5nccn5)cc3Cl)C4)nc2s1,–,inactive
CC(=O)NC(Cc1ccccc1)C(=O)O (stereo not given),–,inactive
Cc1ccccc1C(=O)N1CC/C(=N\OS(=O)(=O)O)c2ccc(Cl)cc21,–,inactive
C[C@H]1[C@H](C)CC[C@]2(C(=O)O)CC[C@]3(C(=O)O)C(=CCC4[C@@]5(C)CC[C@H](O[C@@H]6O[C@@H](C)[C@H](O)[C@@H](O)[C@H]6O)C(C)(C)C5CC[C@]43C)[C@H]12 (stereo not given in full),–,inactive
CC12CC34CC(O)C5C(CO)(CO)CC(=O)CC5(C)C3CC1C2C4 (stereo not given),–,inactive
CC(C)(C)NCc1cc(Nc2ccnc3cc(Cl)ccc23)c2c(c1O)CCCC2,-4.88% [at 0.464 µM],–
